The text below walks through data of publication PMC4336329 (PLoS ONE, 2015).

Each structure is given as a SMILES string. The whole screen tested about 310,000 compounds, of which about 14,000 (4.5%) showed an effect of 50% or more. The effect is printed as a negative number. Shown is part of a subset that was picked to be rich in strong results.
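Also: peak tail current of the secondary pulse compared with the same well before compound.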

The target in this assay is human ether-à-go-go-related gene (hERG) potassium channel (human, UniProt Q12809). In words: primary screen, population patch clamp on CHO cells stably expressing hERG; higher = less effect of the substance.
human ether-à-go-go-related gene (hERG) potassium channel, sequence (Q12809 whole entry, looked up): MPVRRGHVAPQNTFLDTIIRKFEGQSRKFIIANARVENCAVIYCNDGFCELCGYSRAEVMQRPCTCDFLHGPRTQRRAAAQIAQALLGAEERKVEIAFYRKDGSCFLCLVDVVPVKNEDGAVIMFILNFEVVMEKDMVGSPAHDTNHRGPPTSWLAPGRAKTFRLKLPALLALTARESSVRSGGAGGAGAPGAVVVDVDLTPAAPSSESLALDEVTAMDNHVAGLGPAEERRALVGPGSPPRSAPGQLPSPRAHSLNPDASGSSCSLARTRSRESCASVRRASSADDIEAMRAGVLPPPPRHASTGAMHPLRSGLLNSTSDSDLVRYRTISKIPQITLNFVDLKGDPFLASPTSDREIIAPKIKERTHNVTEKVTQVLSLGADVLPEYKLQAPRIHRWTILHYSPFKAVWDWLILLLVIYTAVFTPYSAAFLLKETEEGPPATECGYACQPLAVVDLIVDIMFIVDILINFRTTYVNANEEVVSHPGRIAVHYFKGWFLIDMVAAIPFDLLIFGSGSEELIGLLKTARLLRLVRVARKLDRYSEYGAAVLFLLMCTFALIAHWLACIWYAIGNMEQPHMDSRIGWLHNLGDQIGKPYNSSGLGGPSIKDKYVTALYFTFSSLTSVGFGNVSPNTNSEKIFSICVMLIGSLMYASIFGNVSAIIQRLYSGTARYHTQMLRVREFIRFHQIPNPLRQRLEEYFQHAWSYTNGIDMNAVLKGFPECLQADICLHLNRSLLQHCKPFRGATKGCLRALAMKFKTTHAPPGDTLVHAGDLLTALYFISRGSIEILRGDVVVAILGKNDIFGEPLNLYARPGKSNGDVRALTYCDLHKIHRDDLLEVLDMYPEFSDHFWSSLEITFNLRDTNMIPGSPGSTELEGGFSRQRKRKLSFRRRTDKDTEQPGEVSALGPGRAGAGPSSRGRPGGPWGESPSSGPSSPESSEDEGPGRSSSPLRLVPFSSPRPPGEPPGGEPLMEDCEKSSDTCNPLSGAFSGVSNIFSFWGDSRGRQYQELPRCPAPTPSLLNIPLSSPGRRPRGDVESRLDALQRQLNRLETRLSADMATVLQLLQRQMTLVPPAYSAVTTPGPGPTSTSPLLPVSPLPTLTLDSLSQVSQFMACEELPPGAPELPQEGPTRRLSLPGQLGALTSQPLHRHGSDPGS
Turning to `COc1ccc(NS(=O)(=O)c2ccc(O)c(NC(=O)c3ccc(S(=O)(=O)N4CCCCCC4)cc3)c2)cc1`, the “hERG current change (%, negative = inhibition) at 10uM” value came out at 1.73%. Regarding `COCCCNC(=O)c1ccc2c(c1)ncn2-c1ccccc1OC`, the “hERG current change (%, negative = inhibition) at 10uM” value is on record as -1.73%. Regarding `O=C(CSc1ncnc2c1nnn2Cc1ccccc1F)NCC1CCCO1` (centres unmarked), the “hERG current change (%, negative = inhibition) at 10uM” value was -2.7%. Consider `COc1cccc(-c2nc(-c3ccccn3)no2)c1OC`, for which the “hERG current change (%, negative = inhibition) at 10uM” value is 0.968%. On to `CN(C)c1cccc(N=C2C=C(N3CCOCC3)CC(C)(C)C2)c1`, for which the “hERG current change (%, negative = inhibition) at 10uM” value was -60.5%.

Turning to `O=C(c1ccc(Cn2c(=O)[nH]c3ccccc3c2=O)cc1)N1CCN(c2ccc(F)cc2)CC1`, the “hERG current change (%, negative = inhibition) at 10uM” value was -15.5%. `CC(=O)Nc1ccc(NC(=O)CSc2nnc(-c3cccnc3)o2)cc1`: the “hERG current change (%, negative = inhibition) at 10uM” value was 7.42%. As to `Br.N=c1n(CC(=O)O)c2ccccc2n1Cc1ccccc1Cl`, the “hERG current change (%, negative = inhibition) at 10uM” value is listed as 0.122%. Consider `CC1(c2ccccc2)O[C@@H]2C[C@H]3[C@@H]4CCC5=CC(=O)C=C[C@]5(C)[C@@]4(F)[C@@H](O)C[C@]3(C)[C@]2(C(=O)CO)O1` (some centres unmarked), for which the “hERG current change (%, negative = inhibition) at 10uM” value is listed as -78.6%. `C=CCn1c(SCC(=O)Nc2cc(C)nn2-c2ccccc2)nnc1C1CCCCC1`: the “hERG current change (%, negative = inhibition) at 10uM” value is -14.1%. With `COc1ccc(OCc2cccc(C(=O)NN)c2)cc1` the figure was 2.35%; with `Cc1ccc(Cl)cc1NC(=O)CC1NC2CCCCC2NC1=O` (centres unmarked), 17.6%; with `CCOC(=O)c1cc(NCc2cccs2)ccc1N1CCOCC1`, -3.79%. For the compound `Cc1[nH]c2ccc(C(=O)N3CCN(c4ccccn4)CC3)cc2c1C`, the “hERG current change (%, negative = inhibition) at 10uM” value was -2.92%. With `Cc1cc(Nc2ccc3c(c2)OCCO3)c2cc(Cl)ccc2n1.Cl` the figure was -52.6%; with `Cc1cncn1CCc1nc2c3ccccc3nc(SCC(=O)Nc3cccc(Cl)c3)n2n1`, -78.4%. As for `CCOC(=O)NNC(=O)CCn1c2c(c3ccccc31)CCCC2`, the “hERG current change (%, negative = inhibition) at 10uM” value is given as -16.4%. In the case of `Cn1c(SCC(=O)Nc2nccs2)nnc1C12CC3CC(CC(C3)C1)C2`, the “hERG current change (%, negative = inhibition) at 10uM” value came out at -6.22%. In the case of `Cc1ccc([N+](=O)[O-])cc1S(=O)(=O)N1CCCC1`, the “hERG current change (%, negative = inhibition) at 10uM” value is reported as 7.21%. In the case of `CCCN(CCC)C(=O)C1CCC(CNS(=O)(=O)c2cccc3nsnc23)CC1` (centres unmarked), the “hERG current change (%, negative = inhibition) at 10uM” value is given as -69.5%. For the compound `COc1cc(CC(=O)OCC(=O)Nc2cc([N+](=O)[O-])ccc2F)cc(OC)c1OC`, the “hERG current change (%, negative = inhibition) at 10uM” value was -38.9%. Consider `CCCN1C2CCCC1CC(NC(=O)NC1CCCCC1)C2` (centres unmarked), for which the “hERG current change (%, negative = inhibition) at 10uM” value was -12.4%. Take `O=C(Nc1ccnn1C1CCN(C2CCC2)CC1)c1cccc(F)c1`: the “hERG current change (%, negative = inhibition) at 10uM” value is -12.5%. For `Cc1cccc(N2CCN(c3nnnn3-c3ccccc3)CC2C)c1` (centres unmarked) the value was -10.8%; for `COc1cc(C(=S)N2CCOCC2)ccc1OC(=O)c1ccc([N+](=O)[O-])cc1[N+](=O)[O-]`, 17.1%. Take `COc1cccc(NC(=O)Cc2ccccc2)c1`: the “hERG current change (%, negative = inhibition) at 10uM” value is -3.98%. For `O=C(Nc1cccc(F)c1)N1CCC(n2c(=O)[nH]c3ccccc32)CC1` the value was -19%; for `Fc1ccc(OCCCCCCN2CCCC2)cc1`, -9.37%; for `COc1ccnc(CN(C)C(=O)C2CCC(=O)N(Cc3cccc(C(F)(F)F)c3)C2)c1` (centres unmarked), -18.6%.

For the compound `COc1cccc(C(=O)CSc2nc3ccccc3n2CC(=O)N(C(C)C)C(C)C)c1`, the “hERG current change (%, negative = inhibition) at 10uM” value was -5.36%. For `Cc1cccc(C(=O)NCc2nnc3c4ccccc4c(-c4ccccc4)nn23)c1` the value was -4.14%. Take `Cc1ccc(NC(=O)CCN2CCC(C)CC2)cc1.Cl`: the “hERG current change (%, negative = inhibition) at 10uM” value came out at 18.6%. For `CC(C)c1ccc(OCC(O)CN2CCN(c3ccccn3)CC2)cc1.Cl` (centres unmarked) the value was -63.7%; for `CSc1ccc(/C=N/n2c(C3CCCCC3)n[nH]c2=S)cc1`, 21.9%. For the compound `O=C(Oc1coc(CSc2ncccn2)cc1=O)c1cccc([N+](=O)[O-])c1`, the “hERG current change (%, negative = inhibition) at 10uM” value is reported as -81.3%. Regarding `CCOC(=O)c1cccc(NC(=O)CSc2nnc(-c3ccncc3)n2CCCOC)c1`, the “hERG current change (%, negative = inhibition) at 10uM” value is -50.4%. Turning to `COc1ccc(CNC(=O)C2=CC(c3ccc(C)cc3)=NS(=O)(=O)N2C)cc1`, the “hERG current change (%, negative = inhibition) at 10uM” value is listed as -9.69%. On to `CC(C)(C)C(=O)N1N=C(c2ccc(NS(C)(=O)=O)cc2)CC1c1cccs1` (centres unmarked), for which the “hERG current change (%, negative = inhibition) at 10uM” value was -18.6%.

In the case of `COc1ccc(-n2ncc3c2CC(C)(C)CC3NC(=O)C2=CC(=O)CC(C)(C)O2)cc1` (centres unmarked), the “hERG current change (%, negative = inhibition) at 10uM” value is given as -68.3%. Consider `CN(C)CCNC(=O)COc1ccc(Cl)cc1Cl`, for which the “hERG current change (%, negative = inhibition) at 10uM” value is listed as -18.2%. On to `COc1ccc(Cc2nc3ccc(C(=O)N(C)CCn4ccnc4)cc3o2)cc1OC`, for which the “hERG current change (%, negative = inhibition) at 10uM” value is on record as 15.5%.

As for `O=S(=O)(Nc1cccc2cn[nH]c12)c1ccc(F)cc1`, the “hERG current change (%, negative = inhibition) at 10uM” value is recorded as -5.83%. With `COc1ccc(/C=N/NC(=O)c2ccoc2C)cc1CN1CCN(c2ccc(F)cc2)CC1`, the “hERG current change (%, negative = inhibition) at 10uM” value is -76.8%. For `Cc1ccc(OCC(=O)NC2CCCC2)c(C)c1`, the “hERG current change (%, negative = inhibition) at 10uM” value is on record as 2.93%.
